This passage reports sensor-assay potency score (higher = more potent) results from the OligoGym collection.
Note: reference of the scale not given here.

For one test, the target named is GHSR. Briefly: pooled miR-30 sensor sort-seq; sequence = guide strand. Particulars: shRNA.
The sequence TTGGACATGATGTTGTACAGAA gave a sensor-assay potency score (higher = more potent) of 0.099. The same measure, in the same setting: the same measure for TTGAACCCCGGCTCTTCGCTGG: -0.129; for TTGCTTGTGGTTCTGGTCCCTG: -0.711; for TTTCACGGTTTGCTTGTGGTTC: -0.265. On the same count and under the same terms, the same measure for TAGCGCTCGACGCTCAGCGCTG: -1.17; for TTGCAGTACTGGCTGATCTGAG: -0.301; for TTGGAAAATAAATATCGCCCTA: -0.35. On the same count and under the same terms, the same measure for TTTGCAGAGGAGGTCGCCGAAG: -1.38.

TAGAAGAGGACAAAGGACACGA yielded a sensor-assay potency score (higher = more potent) of 0.735.

Another test concerns the target GINS3. The description is as above. Particulars: shRNA.
Sequence TTCTATGCAATAATGTTGCAAA displayed a sensor-assay potency score (higher = more potent) of -0.524.

Sequence TTTCTCTTCTTGTAATTCTGAA registered a sensor-assay potency score (higher = more potent) of -0.125. The same measure, in the same setting: the same measure for TAGTGCTTGCTTAACCAGGTTC: -0.37; for TTATAAAAACAACAATTCCATC: -1.34; for TTCTCTTCTTGTAATTCTGAAC: -1.11. In the case of TTTATTTAGCACTAAAATCAAA, the sensor-assay potency score (higher = more potent) is -1.42. Same read-out and setting: with TAGTGAAACTGTACATCTGAAG the figure was -1.07. The same measure, in the same setting: with TTTGTGGCTAGTGAAACTGTAC the figure was -0.833. On the same count and under the same terms, the same measure for TTTCTTTCTCAACCTGAGGTTG: -0.934. The sequence TACAAGGTCAACCAGCTCCTAT displayed a sensor-assay potency score (higher = more potent) of -1.16. On the same count and under the same terms, with TCTTCTTGTAATTCTGAACGAG the figure was -0.383. Same read-out and setting: with TTATTTAGGAAGGACTTTGATT the figure was -0.522.

The target of the next test is GIPC2. The test is described as above. Particulars: shRNA.
With TATGAAATCTTCTAGTCCTAGT, the sensor-assay potency score (higher = more potent) was -0.186. Still for that read-out and setting: the same measure for ATATGAAATCTTCTAGTCCTAG: -0.694; for TTTCTCCTGATGACTTTCCAGC: -1.05; for TAACTTCTTAGCAACATCATAG: -1.26. Still for that read-out and setting: with TTACTTTGTCCTTTCCAGCTTC the figure was -0.236; with TAACTGAGTCAATAACACCACC, -0.972. Same read-out and setting: with TTAACTTCTTAGCAACATCATA the figure was -1.57; with TAAAAGCATAGCCAACACCATT, -1.62.

With ATACACATGAAATTAAACCAGA, the sensor-assay potency score (higher = more potent) is -0.735. The same measure, in the same setting: with TTAACTGAGTCAATAACACCAC the figure was 0.431; with TTAGGTTCTATTAACTTCATAG, -0.883. TTTATACACATTCACTTCTTTT came in with a sensor-assay potency score (higher = more potent) of -1.24.

The target of a further test is GIP. Described as above. To be noted: shRNA.
Consider TAGTCACTGATGAAAGTCCCTT, for which the sensor-assay potency score (higher = more potent) was -0.346. Still for that read-out and setting: the same measure for AATACTGTAGTCACTGATGAAA: -1.63; for TTGGTGAATCTTGTCCATGGCA: -0.501. The same measure, in the same setting: with TCTTGAATCAGCAAGTCCCGCA the figure was -0.377. The same measure, in the same setting: the same measure for AAAGTCTTGTTGGTGAATCTTG: -0.684; for TCACCTTAGCATGAGATCCAAC: -1.2.

As to TTGTTGGTGAATCTTGTCCATG, the sensor-assay potency score (higher = more potent) was -1.48.
